PubChem BioAssay (NCATS)
Where “and” joins values, the source holds several entries; their conditions need not be identical. Identical values can stand only once. Unmarked numbers belong to inactive results. Records with an inconclusive call do not appear. Calls of active or inactive are those of the source. Unless noted, calls come from the whole dose curve; as a rule, active = well fitted inhibition curve with a large enough effect; inconclusive = small, poorly fitted or top-dose-only effect; inactive = flat fitted curve, though single readings scatter.

How the values were obtained:
[1] = system: astro; test: Drug repurposing screens with cells derived from glioblastoma tumor samples (AID 1345199); settings: viability, ATP luminescence, 48 h; series mostly up to 45.9 µM; note: % is set by controls: 0 for no effect and ±100 for the full control effect; nearly all actives have a fitted effect of over 40% in size
Summary of the method: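 Primary testing used CD133+ neurospheres from four GBM patients, seven concentrations, 48 h exposure and ATP-based viability; confirmation added three slower-growing patient lines.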

[2] = target: Nuclear receptor subfamily 1 group I member 2 (Rattus norvegicus) (UniProt Q9R1A7); test: qHTS assay for small molecule activators of the rat pregnane X receptor (rPXR) signaling pathway (AID 651751; call rule not given here; note: 0% is about no effect); settings: rPXR reporter cells, luciferase (One-Glo), 24 h
Sequence of Nuclear receptor subfamily 1 group I member 2 (Rattus norvegicus) (Q9R1A7 whole entry, looked up): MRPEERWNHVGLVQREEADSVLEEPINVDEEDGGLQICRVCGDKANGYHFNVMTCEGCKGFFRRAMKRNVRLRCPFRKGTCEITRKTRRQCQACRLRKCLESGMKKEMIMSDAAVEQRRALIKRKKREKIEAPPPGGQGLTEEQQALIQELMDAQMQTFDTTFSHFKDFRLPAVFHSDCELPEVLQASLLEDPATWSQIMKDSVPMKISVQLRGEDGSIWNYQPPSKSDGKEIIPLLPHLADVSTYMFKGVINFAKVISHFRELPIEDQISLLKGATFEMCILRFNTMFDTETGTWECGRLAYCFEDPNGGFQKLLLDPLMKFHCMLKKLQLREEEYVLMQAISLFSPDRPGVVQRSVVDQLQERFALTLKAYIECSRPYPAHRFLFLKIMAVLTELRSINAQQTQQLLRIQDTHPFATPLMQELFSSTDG

[3] = qHTS assay for small molecule activators of the human pregnane X receptor (PXR) signaling pathway (AID 720659; call rule not given here; note: 0% is about no effect)

With CN[C@@H]1[C@H](O)[C@H](NC)[C@H]2O[C@@]3(O)C(=O)C[C@@H](C)O[C@H]3O[C@@H]2[C@H]1O the outcome [1] was “inactive”.

With O=C(O)/C=C/c1ccc(Cn2ccnc2)cc1 the outcome [1] was “inactive”.

In the case of CC1CCc2cc(F)cc3c(=O)c(C(=O)O)cn1c23 (centres undefined), the outcome [1] is reported as “inactive”.

In the case of CCOc1ccccc1O[C@H](c1ccccc1)[C@H]1CNCCO1, the outcome [1] is reported as “inactive”.

For O=c1[nH]c(=O)c2ccccc2o1, the outcome [1] was “inactive”.

In the case of Nc1ncnc2c1ncn2[C@@H]1O[C@H](COP(=O)(O)O)[C@@H](O)[C@H]1O, the outcome [1] is reported as “inactive”.

For O=C(O)[C@@H]1[C@H]2C[C@H]3c4[nH]c5ccccc5c4CCN3C[C@@H]2CC[C@@H]1O, the outcome [1] was “inactive”.

For NS(=O)(=O)c1cc(C2(O)NC(=O)c3ccccc32)ccc1Cl (centres undefined), the outcome [1] was “inactive”.

For C=CCN1C[C@H](C(=O)N(CCCN(C)C)C(=O)NCC)C[C@@H]2c3cccc4[nH]cc(c34)C[C@H]21, the outcome [1] was “inactive”.

With O=C(O)CCC(=O)O the outcome [1] was “inactive”.

With Cc1c(C)c2c(c(C)c1OC(=O)c1cccnc1)CC[C@@](C)(CCC[C@H](C)CCC[C@H](C)CCCC(C)C)O2 the outcome [1] was “inactive”.

With Cc1cc(OI)c(C(C)C)cc1-c1cc(C(C)C)c(OI)cc1C the outcome [1] was “inactive”.

For CC(O)CCCCn1c(=O)c2c(ncn2C)n(C)c1=O (centres undefined), the outcome [1] was “inactive”.

For O=C(O)c1ccc[n+]([O-])c1, the outcome [1] was “inactive”.

In the case of CN1C(C)(C)CCCC1(C)C, the outcome [1] is reported as “inactive”.

In the case of Cc1cc(NC(=O)C2=C(O)c3ccccc3S(=O)(=O)N2C)no1, the outcome [1] is reported as “inactive”.

For COc1ccc(-c2cc(=O)c3c(O)cc(O[C@@H]4O[C@H](CO[C@@H]5O[C@@H](C)[C@H](O)[C@@H](O)[C@H]5O)[C@@H](O)[C@H](O)[C@H]4O)cc3o2)cc1O, the outcome [1] was “inactive”.

With OC(CCN1CCCC1)(c1ccccc1)C1CCCCC1 (centres undefined) the outcome [1] was “inactive”.

With CC(=O)OCC(=O)[C@@]1(O)CC[C@H]2[C@@H]3CCC4=CC(=O)C=C[C@]4(C)[C@@]3(F)[C@@H](O)C[C@@]21C the outcome [1] was “inactive”.

In the case of CC[C@H](C)[C@H](N)C(=O)O, the outcome [1] is reported as “inactive”.

For CN1CCN(C(=O)C2CCCCC2)CC1, the outcome [1] was “inactive”.

In the case of CN/C(=C\[N+](=O)[O-])NCCSCc1csc(CN(C)C)n1, the outcome [1] is reported as “inactive”.

With NC(N)=NS(=O)(=O)c1ccc(N)cc1 the outcome [1] was “inactive”.

With O=C(O)c1ccc(OCCCOc2ccc(C(=O)O)cc2)cc1 the outcome [1] was “inactive”.

For Cc1ccc(S(=O)(=O)NC(=O)NC2CCCCCCC2)cc1, the outcome [1] was “inactive”.

With COc1ccc(C(=O)N2CCN(CC(=O)N3CCOCC3)CC2)cc1 the outcome [1] was “inactive”.

With CC(=O)OC[C@H]1O[C@@](COC(C)=O)(O[C@H]2O[C@H](COC(C)=O)[C@@H](OC(C)=O)[C@H](OC(C)=O)[C@H]2OC(C)=O)[C@@H](OC(C)=O)[C@@H]1OC(C)=O the outcome [1] was “inactive”.

For CC(CSC(=O)c1ccccc1)C(=O)N1C[C@@H](Sc2ccccc2)C[C@H]1C(=O)O (some centres undefined), the outcome [1] was “inactive”.

For C1CCN2C[C@@H]3C[C@@H](CN4CCCC[C@@H]34)[C@H]2C1, the outcome [1] was “inactive”.

In the case of CCCNC(C)(C)COC(=O)c1ccccc1, the outcome [1] is reported as “inactive”.

In the case of C=CCOc1ccccc1OCC(O)CNC(C)C (centres undefined), the outcome [1] is reported as “inactive”.

In the case of C[C@@H]1CCC[C@H](C)N1, the outcome [1] is reported as “inactive”.

In the case of NS(=O)(=O)c1ccc(NC(=O)CCC(=O)O)cc1, the outcome [1] is reported as “inactive”.

With CCOc1ccc(C(=O)OCCN(CC)CC)cc1 the outcome [1] was “inactive”.

In the case of CCC(C)(CN(C)C)OC(=O)c1ccccc1 (centres undefined), the outcome [1] is reported as “inactive”.

With OCC(O)CS (centres undefined) the outcome [1] was “inactive”.

In the case of Cc1c(C(=O)NCCO)[n+](=O)c2ccccc2n1[O-], the outcome [1] is reported as “inactive”, the max response [2] is reported as 1.89% and the outcome [3] is reported as “inactive”.

In the case of CC1(C)S[C@@H]2[C@H](N=CN3CCCCCC3)C(=O)N2[C@H]1C(=O)O, the outcome [1] is reported as “inactive”.

In the case of COC(=O)c1ccc(O)cc1, the max response [2] is reported as -3.01% and the outcome [3] is reported as “inactive”.

With CC(=O)Nc1ccc(C(=O)O)cc1 the outcome [1] was “inactive”, the max response [2] was 0.613% and the outcome [3] was “inactive”.

With Cc1cccc(Nc2ccccc2C(=O)O)c1C the max response [2] was 2.62%.

For Cc1cc(O)cc(C)c1Cl, the max response [2] was 1.15% and the outcome [3] was “inactive”.

In the case of CCCCCC(N)=O, the outcome [1] is reported as “inactive”, the max response [2] is reported as 8.83% and the outcome [3] is reported as “inactive”.

In the case of Cc1c(N(C)C)c(=O)n(-c2ccccc2)n1C, the max response [2] is reported as -0.504% and 0.241% and the outcome [3] is reported as “inactive”.

With CC1CC(OC(=O)c2ccccc2O)CC(C)(C)C1 (centres undefined) the outcome [1] was “inactive” and the max response [2] was 5.1%.

In the case of CCCCCCCCCCCCCCCCCCO, the outcome [1] is reported as “inactive”, the max response [2] is reported as 0.797% and the outcome [3] is reported as “inactive”.

With CCCCCCCC(=O)OCC(COC(=O)CCCCCCC)OC(=O)CCCCCCC the outcome [1] was “inactive”, the max response [2] was -0.801% and the outcome [3] was “inactive”.

With CN1C(=O)CC(c2ccccc2)C1=O (centres undefined) the outcome [1] was “inactive”.

With Cc1cc(C)nc(NS(=O)(=O)c2ccc(N)cc2)n1 the outcome [1] was “inactive” and the max response [2] was 4.51% and 0.319%.
